A selection: hits, their analogues and other compounds. The true share with any hit is near 5.7%.
ClpP mod: qHTS Assay for Activators of ClpP; ATP-dependent Clp protease proteolytic subunit (Bacillus subtilis (strain 168)), P80244; purified B. subtilis ClpP, FRET peptide cleavage, 20 min; Potency, µM (highest dose often 57.5 µM); actives 1.9% (n = 340,000); AID 651965, 2013; active = well fitted falling curve with a large enough effect; inconclusive = small, poorly fitted or top-dose-only effect; inactive = no such curve, though single readings can be large or run the other way; also: the source files actives as falling curves though it sought activators and does not explain the sign; nearly all actives have a fitted effect of over 65% in size
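FRET quenching reversal measured ClpP activation: 10 microg/mL B. subtilis ClpP at pH 8 with the FRET-FV decapeptide, read at 430 nm after 320 nm excitation. The 20-min minus 0-min signal was scaled between DMSO/no-enzyme wells and ADEP (5.8 microM final).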
GLP1R ag: qHTS of GLP-1 Receptor Agonists. Potency, µM (highest dose often 45.6 µM), usual class: activators. actives 0.007% (n = 380,000). HEK293 GLP-1R CRE-luciferase, luminescence, 4-6 h; cells express a hypersensitive GLP-1R form. Glucagon-like peptide 1 receptor (Homo sapiens), P43220
D3 antag: qHTS of D3 Dopamine Receptor Antagonist: qHTS; D3R cells, DiscoveRx beta-arrestin luminescence, antagonist mode; active compounds read low; actives 2.5% (n = 360,000); max response, negative = inhibition, %; D(3) dopamine receptor (Homo sapiens), P35462; in the data active = max response below about -50%; inconclusive = no clear call, values can overlap the other calls
Target sequence (P35462 whole entry, looked up): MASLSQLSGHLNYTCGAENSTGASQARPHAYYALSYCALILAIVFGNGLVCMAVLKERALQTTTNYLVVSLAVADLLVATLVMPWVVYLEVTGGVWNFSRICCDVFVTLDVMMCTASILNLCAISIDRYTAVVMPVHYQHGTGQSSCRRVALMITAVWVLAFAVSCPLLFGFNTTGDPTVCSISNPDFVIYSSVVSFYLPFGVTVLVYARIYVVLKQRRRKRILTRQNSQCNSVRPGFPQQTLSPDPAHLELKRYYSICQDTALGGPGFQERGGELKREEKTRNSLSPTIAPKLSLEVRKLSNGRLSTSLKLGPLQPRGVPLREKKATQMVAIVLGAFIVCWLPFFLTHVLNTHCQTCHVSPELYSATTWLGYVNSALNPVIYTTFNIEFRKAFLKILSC
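Cells expressing the human receptor were seeded at 1500 cells/well, incubated overnight at 37 degrees C in 5% CO2, then exposed to library compounds with dopamine controls for 90 minutes at 37 degrees C before luminescent detection.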
DRD3 agonist: qHTS of D3 Dopamine Receptor Agonist: qHTS. D3R DiscoveRx beta-arrestin cells, luminescence, 90 min. max activation, %. actives 0.58% (n = 410,000); in the data active = max activation above about 30%
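Agonist-mode cell screen: cells plated at 1500/well and incubated overnight at 37 °C, then exposed to library compounds for 90 min at 37 °C. Detection reagent was added for 30–60 min at room temperature, and luminescence was read.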
GLP1R inv ag: qHTS of GLP-1 Receptor Inverse Agonists (Inhibition Mode); HEK293 GLP-1R CRE-luciferase, luminescence, 24 h; GLP-1R form is constitutively active; Potency, µM (series often up to 38.3 µM), usual class: inhibitors; actives 1.6% (n = 410,000); AID 624417, 2012; also: nearly all actives have a fitted effect of over 55% in size
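Stable HEK293 clone (constitutively active GLP-1R + cAMP-response luciferase); 200 cells/uL plated, 12 h pre-culture, compound 24 hr, 37 deg C/5% CO2; detection reagent 12 min RT; luminescence.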
HEK293 tox: qHTS of GLP-1 Receptor Inverse Agonists: Cytotox Screen; HEK293 cAMP-luciferase reporter cells, luminescence, 24 h; Potency, µM (highest dose often 38.3 µM), usual class: inhibitors; actives 0.13% (n = 410,000); AID 624418, 2012;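 also: loss of luciferase light is scored as toxicity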
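Quantitative HTS format, 1536 wells, 200 cells/uL seeded. Compounds: 23 nL, 24 h, 37 °C. Detection: luciferase reagent, luminescence at 12 min RT; decreased signal taken as cytotoxic.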
A number is an active result; n = inactive; u = inconclusive; x = not tested or not shown. Unless noted, calls follow the shape of the dose curve; as a rule, active = well fitted curve in the direction sought with a large enough effect; inconclusive = small, poorly fitted or top-dose-only effect, or another doubt; inactive = no such curve, though single readings can be large; an effect the other way counts as inactive or inconclusive.

SMILES	ClpP mod	GLP1R ag	D3 antag	DRD3 agonist	GLP1R inv ag	HEK293 tox
CCOC(=O)C1=CCC(c2ccc(N(CC)CC)cc2)N(S(=O)(=O)c2ccc(C)cc2)C1c1ccc([N+](=O)[O-])cc1 (stereo not given)	n	x	n	n	n	n
CC1(C(=O)NS(=O)(=O)c2ccc(Cl)s2)CCN1C(=O)C1(c2ccccc2)CCCC1 (stereo not given)	n	n	n	n	u	n
O=C(Nc1ccccc1)c1ccc(-c2ccc(Br)cc2)o1	n	n	n	n	u	n
CC(C)CC(C(=O)Nn1cnnc1)N1C(=O)c2ccccc2C1=O (stereo not given)	n	n	n	n	n	n
CCN[C@@H]1C[C@H](N)[C@H](O[C@H]2OC(CN)=CC[C@H]2N)[C@@H](O)[C@H]1O[C@H]1OC[C@@](C)(O)[C@@H](NC)[C@@H]1O	x	n	x	x	x	x
CCOC(=O)c1c(NC(=O)C(NCCN(C)C)c2ccccc2)sc2c1CCCC2 (stereo not given)	x	n	n	n	u	4µM
COc1ccc2[nH]c(=O)c(CN(C(=O)C3CCCO3)c3ccc(C)cc3)cc2c1 (stereo not given)	28.2µM	n	n	n	n	n
CCCC(=O)Nc1nc2nc(-c3ccccc3)cc(-c3ccccc3)n2n1	12.6µM	n	n	n	n	n
C=CCN1C(c2ccc(Br)cc2)=CS/C1=C(\C#N)c1nnc(N2CCOCC2)n1-c1ccccc1	x	n	n	n	7.08µM	n
O=c1c2c3c(sc2nc(NCCO)n1-c1ccccc1)CCCC3	n	n	n	n	u	n
CCOc1ccc(-c2nnc(-c3snc(-c4ccc(F)cc4)c3N=CN(C)C)o2)cc1	28µM	n	n	n	n	n
Cc1ccc2cc(CN(CCCN3CCOCC3)C(=O)NC3CCCCC3)c(=O)[nH]c2c1C	28µM	n	u	n	u	n
CCNC(=S)N(CCN(C)C)Cc1cc2cc(OCC)ccc2[nH]c1=O	n	n	n	n	n	n
CN1c2ccc([N+](=O)[O-])cc2N(C)C1(C)c1ccccc1 (stereo not given)	x	n	-62.1	n	u	u
Cc1nc(N2CCN(c3ccccn3)CC2)c2c(C)c(C(=O)N3CCN(c4ccc(F)cc4)CC3)sc2n1	x	n	n	n	u	n
Cc1cc(N)ccc1N1CCCC1	n	n	-54.8	n	n	n
O=S(=O)(c1cccc2ccccc12)N1CCN(c2ccc(Cl)c(Cl)c2)CC1	n	n	x	71.5	n	n
O=C(c1ccco1)N1CCN(Cc2c(Cl)cccc2Cl)CC1	n	n	n	n	u	n
CNC[C@H](O)c1ccc(O)c(O)c1	n	u	n	n	n	n
CCOc1ccc(NC(=O)CSC2=Nc3ccccc3C3=NC(CC(=O)NCc4ccc5c(c4)OCO5)C(=O)N23)cc1 (stereo not given)	n	x	x	n	n	n
COc1ccc(N2CCN(C3CCN(S(=O)(=O)c4ccc(F)cc4)CC3)CC2)cc1	n	n	n	n	n	n
Cc1ccc(NC(=O)COCc2cc(-c3cccs3)on2)cc1Cl	n	x	x	n	n	n
O=C(NC(NNc1ccc([N+](=O)[O-])cc1)(C(F)(F)F)C(F)(F)F)c1ccc(Cl)cc1	n	n	-74	n	u	u
CCC(=O)N1CCc2cc(Br)cc(S(=O)(=O)CCC(=O)N3CCN(c4cccc(C(F)(F)F)c4)CC3)c21	n	x	x	n	n	n
COC(=O)Cn1c(=NC(=O)c2nc3ccccc3s2)sc2cc(S(N)(=O)=O)ccc21	22.4µM	n	n	n	n	n
CN(C)c1nc(C=C(C#N)C#N)c(Cl)n1-c1ccc(F)cc1	x	n	-64.3	n	u	n
